Measurements reported in PubChem BioAssay (NCATS).
Inconclusive results are not listed. Where a call stands in place of a potency, no number is given. Active and inactive are the calls of the source. Calls come from the whole dose curve; as a rule, active = well fitted cell-killing curve with a large enough effect; inconclusive = small, poorly fitted or top-dose-only effect, or effect the other way; inactive = flat fitted curve, though single readings scatter.

test system: CAOV3; assay: Primary qHTS to identify gynecologic anti-cancer compounds using libraries of approved drugs and bioactive compounds (AID 1345084); details: Gynecologic cancer cell panel viability, ATPlite luminescence, 48 h; series mostly up to 57.5 µM; note: nearly all actives have a fitted effect of over 55% in size
Source text: National Center for Advancing Translational Sciences [NCATS] Assay Overview: Chemotherapeutic drug responses vary from cancer to cancer and from patient to patient. These variations could be caused by a number of factors including patient genomic background, tumor mutations, tumor heterogeneity, and aspects of drug treatment. Chemotherapeutic drug resistance is also a common issue and can lead to ineffective treatment and patient death. Here we have profiled the cell killing effects of thousands of compounds to characterize the responses in three gynecological cancers, identify cancer-selective compounds, and understand the diversity of responses to these compounds from pan-cancer suppressors to single cell line selective compounds. In this assay, we screened a 7,914 compound drug library that included approved drug and bioactive compounds in six ovarian, three cervical, and […] placental cancer cell lines using the ATPlite assay for cell viability. […] The cervical cancer cell lines included HeLa, Ca Ski, and C-33 A. The placental cancer cell lines included JEG-3. HEK 293T cells were used as the control cell line to determine the selectivity index. ATPlite is a luminescence based assay reliant on the conversion of a luciferase substrate to light in the presence of ATP. As a cytotoxic compound will suppress growth and decrease the number of cells, the concentration of ATP will decrease, and less light signal will be detected in the well.
Assay Protocol Summary: 1,000 cells in 4 uL of media were dispensed into white, solid bottom 1536-well plates using a Multidrop Combi (Thermo Scientific). The Assay plates were incubated for 16 hours at 37 C with 5% CO2 in assay plates, followed by the addition of 23 nL of DMSO or drug dissolved in DMSO. Each compound was assayed in five concentrations (0.092, 0.46, 2.3, 11.5, and 57.5 uM), using the automated Wako 1536 Pin Tool workstation and incubated at 37 C with 5% CO2 48 hours. 4 uL of ATPlite, the ATP monitoring reagent, was then added to the each well of the assay plates using the Multidrop Combi reagent dispenser followed by incubation for 15 minutes at room temperature. The resulting luminescence was measured using the ViewLux plate reader.
Potency is the fitted concentration of half-maximal effect.

Row | SMILES | Potency | activity change, negative = cytotoxicity
1 | CN(c1ccc(NC(=O)Nc2ccccc2)cc1)S(=O)(=O)c1cnn(-c2ccc(F)cc2)c1 | inactive | 
2 | CN(C)CCOc1cc(NS(=O)(=O)c2c(Cl)cc(C(F)(F)F)cc2Cl)ccc1Cl | inactive | 
3 | Nc1nc2c(nc(Br)n2[C@@H]2O[C@@H]3COP(=O)(O)O[C@H]3[C@H]2O)c(=O)[nH]1 | inactive | 
4 | N#Cc1ccc(COC[C@H]2O[C@@H](n3c(NCc4ccc(Cl)c(Cl)c4)nc4c(N)ncnc43)[C@H](O)[C@@H]2O)cc1 | inactive | 
5 | N#Cc1ccc2ncnc(NCCc3ccccc3)c2c1 | inactive | 
6 | COc1c2c(c(C)c3c1C(=O)OC3)O[C@@]1(C)C[C@@H](OC(C)=O)[C@]34O[C@](OC)(CC[C@]3(C)[C@H]1C2)OC4(C)C | inactive | 
7 | C=C1C(=O)OC2CC(C)C(CCC(C)O)=CCC12 (stereo not given) | inactive | 
8 | Cc1cc2c(N3CCCC3)nc(N3CCCC3)nc2n1C | inactive | 
9 | Cc1ccc(F)cc1S(=O)(=O)N[C@@H]1CCN(Cc2ccc(OC(C)C)cc2)C1 | inactive | 
10 | O=C(OC1CN2CCC1CC2)N1CCc2ccccc2C1c1ccccc1 (stereo not given) | inactive | 
11 | C=C[C@]1(C)C[C@H](O)[C@H]2C(=C)C(=O)O[C@@H]2[C@H]1C(=C)CO | inactive | 
12 | CC(C)(Cc1nc(-c2ccc(O)cn2)no1)C(=O)NC1=C(C(=O)O)CCCC1 | inactive | 
13 | C=C1CCC2[C@](C)(CCC[C@@]2(C)C=O)[C@H]1CC/C(C)=C/CO (stereo not given in full) | inactive | 
14 | C#CC(=O)N(c1ccc(OC)cc1OC)C(C(=O)NCC(=O)OCC)c1cccs1 (stereo not given) | 1.78 µM (active) | 
15 | COc1ccc(CCCN2CCC(COC(c3ccccc3)c3ccccc3)CC2)cc1 | inactive | 
16 | C[C@H]1[C@H](/C=C/c2ccc(-c3ccccc3C#N)cn2)[C@@H]2[C@@H](C)OC(=O)[C@@H]2C[C@@H]1C | inactive | 
17 | COC1CC(=O)C23C(=O)NC(CC(C)C)C2C(C)C(C)=CC3/C=C(\C)CCCC1O (stereo not given) | inactive | 
18 | Cn1cc(-c2ccc3c(c2)CCN3C(=O)Cc2cccc(C(F)(F)F)c2)c2c(N)ncnc21 | inactive | 
19 | COCCN(C(=O)c1cc(OC)c(OC)c(OC)c1)c1nc(-c2ccccc2)cs1 | inactive | 
20 | Fc1ccc(N2CCN(CCC3OCCc4ccccc43)CC2)cc1 (stereo not given) | inactive | 

Row | SMILES | Potency | activity change, negative = cytotoxicity
21 | CC1(C)CCC2(C(=O)OC3OC(COC4OC(CO)C(O)C(O)C4O)C(O)C(O)C3O)CCC3(C)C(=CCC4C5(C)CCC(OC6OCC(O)C(O)C6O)C(C)(C)C5CCC43C)C2C1O (stereo not given) |  | 1.87% [at 11.6 µM] (inactive)
22 | Cc1nc(N2CCN(C(=O)c3ccco3)CC2)c2c3c(sc2n1)CCCC3 | inactive | 
23 | CCCCCCCOc1cc2c(cc1/C(C)=C/c1ccc(C(=O)O)cc1)C(C)(C)CCS2(=O)=O | inactive | 
24 | CN(C)C(=O)C(=O)c1cn(C)c2cc(Cl)c(C(=O)N3CCC(Cc4ccc(F)cc4)CC3)cc12 | inactive | 
25 | CC[C@@H](Nc1c(Nc2cccc(C(=O)N(C)C)c2O)c(=O)c1=O)c1cc(C(C)C)co1 | inactive | 
26 | O=C(NCCN1CCOCC1)c1cc2c(Oc3ccc(NC(=O)C4(C(=O)Nc5ccc(F)cc5)CC4)cc3)ccnc2[nH]1 | inactive | 
27 | O=C(Nc1ccc(CN2CCOCC2)cc1)c1ccc(-c2cccc(Cl)c2)o1 | inactive | 
28 | CCC(C)C(=O)O[C@H]1[C@H](O)[C@@]2(COC(C)=O)C(CC1(C)C)C1=CCC3[C@@]4(C)CC[C@H](O[C@@H]5O[C@H](C(=O)O)[C@@H](O)[C@H](O)[C@H]5O)[C@@](C)(CO)C4CC[C@@]3(C)[C@]1(C)C[C@@H]2O (stereo not given in full) |  | -4.8% [at 11.6 µM] (inactive)
29 | Oc1cccc(-c2c3nc(c(-c4cccc(O)c4)c4ccc([nH]4)c(-c4cccc(O)c4)c4nc(c(-c5cccc(O)c5)c5ccc2[nH]5)CC4)C=C3)c1 | inactive | 
30 | COc1cc(F)c(C(C)C)cc1-c1ccc(C(F)(F)F)cc1CN1C(=O)OC(c2cc(C(F)(F)F)cc(C(F)(F)F)c2)C1C (stereo not given) | inactive | 
31 | COc1ccccc1S(=O)(=O)Nc1ccc2c(c1)CN(C)C(=O)N2 | inactive | 
32 | COc1ccc(NC(=O)c2ccc(C(=N)N(C)C)cc2)c(C(=O)Nc2ccc(Cl)cn2)c1 | inactive | 
33 | Cc1cc(C(=O)Cn2cc(C#N)ccc2=O)c(C)n1Cc1ccccc1 | inactive | 
34 | C[C@@H](NC(=O)c1ccc(C#Cc2cccc(F)c2)cn1)C(C)(C)O | inactive | 
35 | CC1=CC2/C=C(\C)CCC(O)C/C=C/C(=O)OC23C(=O)NC(CC(C)C)C3C1C (stereo not given) | inactive | 
36 | COc1c(CCC(=O)O)cccc1O[C@@H]1O[C@H](CO)[C@@H](O)[C@H](O)[C@H]1O | inactive | 
37 | CCC(C)C1NC(=O)C(Cc2ccccc2)NC(=O)C(CCCCCC(=O)C(O)CO)NC(=O)C2CCCCN2C1=O (stereo not given) | inactive | 
38 | CO[C@H]1C[C@@H]2CC[C@@H](C)[C@@](O)(O2)C(=O)C(=O)N2CCCC[C@H]2C(=O)O[C@H]([C@@H](C)C[C@@H]2CC[C@@H](O)[C@H](OC)C2)CC(=O)[C@H](C)/C=C(\C)[C@@H](O)[C@@H](OC)C(=O)[C@H](C)C[C@H](C)/C=C/C=C/C=C/1C | inactive | 
39 | C=C1C(=O)O[C@H]2/C=C(/C)[C@@H](OC(C)=O)C/C=C(\C)C[C@@H](OC(=O)/C(=C/C)COC(=O)/C(=C/C)CO)[C@@H]12 | 8.91 µM (active) | 
40 | Nc1nc2c(cnn2CCCc2ccc(O)cc2)c2nc(-c3ccco3)nn12 | inactive | 
